Rows were chosen to be rich in hits. Some 11% of all compounds tested hit in one or more screens of this group.
JMJD2E inh: qHTS Assay for Inhibitors of Human Jumonji Domain Containing 2E (JMJD2E). Lysine-specific demethylase 4E (Homo sapiens), B2RXH2. JMJD2E catalytic domain, FDH-coupled NADH fluorescence (FDH is formaldehyde dehydrogenase). Potency, µM (top dose mostly 57.1 µM), most hits filed as inhibitors. actives 1.6% (n = 230,000). AID 2147, 2009; further: nearly all actives have a fitted effect of over 50% in size
ALDH1A1 block: qHTS Assay for Inhibitors of Aldehyde Dehydrogenase 1 (ALDH1A1) | Aldehyde dehydrogenase 1A1 (Homo sapiens), P00352 | Purified ALDH1A1, NADH fluorescence, propionaldehyde substrate | Potency, µM (top dose mostly 75.3 µM), most hits filed as inhibitors | actives 7.3% (n = 220,000)
PNC assembly inh: High Content Assay for Compounds that inhibit the Assembly of the Perinucleolar Compartment; PC3M PTB-GFP, PNC prevalence imaging, 16 h; active compounds read low; activity change (PNC), negative = inhibition, % at 10 µM; actives 3.1% (n = 140,000); AID 2417, 2010;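 active means readout at or below -70, meaning at least 70% loss of cells showing the perinucleolar compartment, a nuclear body marking cancer cells; inconclusive means readout between -30 and a set limit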
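Read-out is percentage of cells bearing a perinucleolar compartment, from automated 20x imaging of fixed, Hoechst-stained PC3M PTB-GFP cells. Cells were seeded 4 h, then exposed 16 h to compound (23 nl of library stock) in duplicate plates.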
HPGD inh: qHTS Assay for Inhibitors of HPGD (15-Hydroxyprostaglandin Dehydrogenase). purified HPGD, NADH fluorescence kinetic, PGE2 substrate. Potency, µM, hits mostly inhibitors. AID 894, 2007. 15-hydroxyprostaglandin dehydrogenase [NAD(+)] (Homo sapiens), P15428. actives 4.3% (n = 150,000)
Target sequence (P15428 whole entry, looked up): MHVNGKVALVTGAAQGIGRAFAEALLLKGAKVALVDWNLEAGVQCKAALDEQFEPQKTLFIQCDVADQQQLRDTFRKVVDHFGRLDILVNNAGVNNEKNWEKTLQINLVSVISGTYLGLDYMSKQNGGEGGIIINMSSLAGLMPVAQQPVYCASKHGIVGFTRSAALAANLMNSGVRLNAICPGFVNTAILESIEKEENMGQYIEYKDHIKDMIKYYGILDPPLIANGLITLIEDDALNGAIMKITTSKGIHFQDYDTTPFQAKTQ
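NADH formation kinetics: reaction with 30 uM PGE2 and 1 mM NAD+ (final), 20 nM enzyme, Tris-HCl pH 8 with Tween 20, after 15 min compound preincubation at room temperature. Fluorescence change, last versus first of five reads.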
Large screens that a line does not name were inactive. Unless noted, the call rests on the fitted dose curve; in most records, active means well fitted inhibition curve with a large enough effect (not every such curve was filed as active); inconclusive means small, poorly fitted or top-dose-only effect, or another doubt; inactive means no such curve, though single readings can be large or run the other way.

CCOC(=O)c1sc(=S)n(-c2ccc(F)c(F)c2)c1N	ALDH1A1 block 13µM, HPGD inh inconclusive
CC(C)CN1C(=O)/C(=C/c2cccs2)NC1=S	ALDH1A1 block 2µM
CCN(C(=O)CSc1nnnn1-c1cc(C)ccc1OC)C1CCS(=O)(=O)C1 (stereo not given)	ALDH1A1 block inconclusive
CCOC(=O)c1ccc(NC(=O)CC2SC(=NC)N(C)C2=O)cc1 (stereo not given)	ALDH1A1 block 13µM, PNC assembly inh inconclusive
COc1ccc(NC(=O)C2C3C=CC(O3)C2C(=O)NCc2cccnc2)cc1 (stereo not given)	PNC assembly inh inconclusive
Cc1noc(C)c1S(=O)(=O)Nc1ccc(C(=O)N2CCN(c3cccc(Cl)c3)CC2)cc1	none
Cc1ccsc1C(=O)N1CC(=O)Nc2ccccc21	PNC assembly inh inconclusive
CN(c1cccc(NC(=O)COc2ccccc2)c1)S(C)(=O)=O	PNC assembly inh -111.5
O=C(CC1Sc2ncnn2C1=O)Nc1ccc(Cl)cc1 (stereo not given)	JMJD2E inh 1.6µM, ALDH1A1 block 7.9µM (no result: PNC assembly inh, HPGD inh)
COc1ccc(C(=O)Nc2ccccc2N2CCOCC2)cc1[N+](=O)[O-]	ALDH1A1 block inconclusive
Cc1cccc(OCC(O)CN2CC3(C)CC2CC(C)(C)C3)c1 (stereo not given)	PNC assembly inh inconclusive
O=C(CSc1nc2ccccc2c(=O)[nH]1)c1cccs1	PNC assembly inh inconclusive, HPGD inh 13µM
COc1c(O)cc2oc(-c3ccc(O)cc3)cc(=O)c2c1O	none (no result: ALDH1A1 block, PNC assembly inh, HPGD inh)
Cc1nc(C)c(/C(O)=C\c2nc3ccc([N+](=O)[O-])cc3oc2=O)o1	JMJD2E inh 20µM (no result: ALDH1A1 block, PNC assembly inh, HPGD inh)
CCc1ccc(C2=NN(S(C)(=O)=O)C(c3cccs3)C2)cc1 (stereo not given)	ALDH1A1 block 20µM, PNC assembly inh -100
CC(NC(=O)/C=C/c1ccco1)c1nc2ccccc2n1Cc1cccc(Cl)c1 (stereo not given)	ALDH1A1 block 14µM
Cc1sc(NC(=O)c2ccccc2)c(C(=O)NC(C)C)c1C	ALDH1A1 block inconclusive, HPGD inh inconclusive
Cc1cc(=O)[nH]c(SCC(=O)Nc2ccc(C(=O)O)cc2)n1	ALDH1A1 block inconclusive, HPGD inh 22µM
Cc1ccc(S(=O)(=O)N(CC(=O)Nc2cccc(N(C)S(C)(=O)=O)c2)c2ccc(Cl)c(Cl)c2)cc1	PNC assembly inh inconclusive
CC1(C)Cc2c(C#N)c(SCC(=O)c3ccccc3)nc(N3CCOCC3)c2CS1	JMJD2E inh inconclusive, ALDH1A1 block 12.6µM
NC(N)=NC[C@H](N)C(=O)O	none (no result: JMJD2E inh, PNC assembly inh)
COCCNC(=O)COc1ccc(C)cc1C	HPGD inh 14µM
CN(C)c1ccc(C2C=C(c3ccc(Cl)cc3OC(F)F)Nc3ncnn32)cc1 (stereo not given)	ALDH1A1 block 20µM
Cc1ccc(/C=C2/C(=O)ON=C2c2ccccc2)o1	none (no result: PNC assembly inh, HPGD inh)
N#Cc1ccc(CN2CCC3(CC2)CCN(C(=O)c2ccco2)CC3)cc1	none (no result: JMJD2E inh, PNC assembly inh)
CC(C)CN(CC(C)C)C1=N/C(=C\c2ccco2)C(=O)N1c1ccccc1	JMJD2E inh inconclusive, ALDH1A1 block 13µM, HPGD inh inconclusive
CCCC(=O)c1ccc(N2CCN(C(=O)c3ccccc3Br)CC2)c(F)c1	ALDH1A1 block 16µM
COc1ccc(N=C2NN=C(c3ccc4c(c3)OCCO4)CS2)cc1	ALDH1A1 block 25µM
CN(C)NC(=S)NC1CC2CCC1C2 (stereo not given)	none (no result: ALDH1A1 block, PNC assembly inh, HPGD inh)
COc1ccc(-c2noc(CCC(=O)NCCN(C)Cc3ccccc3)n2)cc1	HPGD inh 16µM
CCN(CC)c1ccc(NC(=O)c2ccccc2)cc1S(=O)(=O)Nc1ccccc1OC	ALDH1A1 block 1µM, PNC assembly inh inconclusive, HPGD inh 1.8µM
c1ccc2c(c1)CC(N1CCN(c3cccc4c3OCCO4)CC1)C2	ALDH1A1 block 22µM (no result: PNC assembly inh)
COc1ccc(NC(=O)/C(C#N)=C/c2c(C)nn(-c3ccc(F)cc3)c2Cl)cc1OC	none
c1ccc(OCc2nc3c4c(ncn3n2)-c2ccccc2CC42CCCC2)cc1	JMJD2E inh inconclusive, ALDH1A1 block inconclusive, PNC assembly inh -125
NC(N)=NC(N)=Nc1ccc(C(=O)O)cc1	none (no result: JMJD2E inh, PNC assembly inh)
N=c1c2c(n(Cc3ccc(Br)cc3)c3c1CCC3)CCCC2	PNC assembly inh -123.3

Bioassay records from PubChem BioAssay.
